# Values without a mark were called inactive. How the calls were made is not given here.
# How the values were obtained:
# Experiment in all cases: primary screen, binary call; higher = more effect of the substance
# Factor Xa = Factor Xa (bovine, UniProt P00743); parameters: screenings were carried out in duplicate in one independent experiment; conditions: 200 µM
# Protocol: Protease inhibitory assays were performed in transparent microtiter plates in a final volume of 200 µL with the use of chromogenic substrates. The reaction rates in the absence and in the presence of the inhibitor were measured; screenings were carried out in duplicate in one independent experiment and Ki values were determined in triplicate in two independent experiments.
# 5-HT6 receptor = 5-HT6 receptor (human, UniProt P50406); parameters: hit call from the mean of at least two separate experiments; conditions: 10 µM
# 5-HT6 receptor, sequence (P50406 whole entry, looked up): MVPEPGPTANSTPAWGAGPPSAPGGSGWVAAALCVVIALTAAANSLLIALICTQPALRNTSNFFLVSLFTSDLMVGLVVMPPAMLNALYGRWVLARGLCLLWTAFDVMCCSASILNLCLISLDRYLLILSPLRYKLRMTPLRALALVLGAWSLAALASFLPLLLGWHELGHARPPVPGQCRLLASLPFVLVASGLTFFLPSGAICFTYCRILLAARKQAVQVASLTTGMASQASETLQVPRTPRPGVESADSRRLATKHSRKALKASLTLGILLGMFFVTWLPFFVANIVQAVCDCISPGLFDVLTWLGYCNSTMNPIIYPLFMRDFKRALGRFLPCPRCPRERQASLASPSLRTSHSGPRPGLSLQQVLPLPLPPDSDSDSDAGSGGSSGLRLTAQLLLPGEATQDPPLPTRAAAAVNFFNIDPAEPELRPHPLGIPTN
# 5-HT7b receptor = 5-HT7b receptor (human, UniProt P34969); parameters: hit call from the mean of at least two separate experiments; conditions: 10 µM
# 5-HT7b receptor, sequence (P34969 whole entry, looked up): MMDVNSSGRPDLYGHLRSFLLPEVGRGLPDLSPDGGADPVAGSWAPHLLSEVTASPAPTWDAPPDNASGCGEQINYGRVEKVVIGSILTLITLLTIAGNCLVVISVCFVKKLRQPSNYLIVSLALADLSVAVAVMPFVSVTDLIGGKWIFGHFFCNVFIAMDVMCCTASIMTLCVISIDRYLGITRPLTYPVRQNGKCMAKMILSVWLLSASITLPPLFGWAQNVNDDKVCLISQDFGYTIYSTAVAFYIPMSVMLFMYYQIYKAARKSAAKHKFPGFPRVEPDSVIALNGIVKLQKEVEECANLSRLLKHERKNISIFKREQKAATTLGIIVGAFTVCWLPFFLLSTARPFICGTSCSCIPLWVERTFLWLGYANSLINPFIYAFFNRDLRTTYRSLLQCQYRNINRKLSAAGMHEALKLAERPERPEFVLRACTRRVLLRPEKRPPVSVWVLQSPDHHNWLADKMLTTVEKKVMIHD
# Factor Xa, sequence (P00743 41-180 limits assumed): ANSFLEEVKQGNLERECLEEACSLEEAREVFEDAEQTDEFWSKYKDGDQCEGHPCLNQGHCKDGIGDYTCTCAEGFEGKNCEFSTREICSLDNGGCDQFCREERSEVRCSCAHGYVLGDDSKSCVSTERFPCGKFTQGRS
# Factor Xa, sequence (P00743 234-492 limits assumed): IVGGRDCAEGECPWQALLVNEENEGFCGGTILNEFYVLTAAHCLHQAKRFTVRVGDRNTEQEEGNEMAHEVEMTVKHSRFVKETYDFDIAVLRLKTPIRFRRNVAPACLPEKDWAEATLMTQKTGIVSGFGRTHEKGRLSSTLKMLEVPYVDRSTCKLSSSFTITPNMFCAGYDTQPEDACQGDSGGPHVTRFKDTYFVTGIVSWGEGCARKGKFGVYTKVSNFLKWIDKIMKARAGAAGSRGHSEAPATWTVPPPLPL
Compound,Factor Xa (Factor Xa),5-HT6 (5-HT6 receptor),5-HT7 (5-HT7b receptor)
CC(=O)c1ccc2c(c1)CCCN2,0,0,0
NC1CCc2ccccc21 (stereo not drawn),0,0,0
CCN(CC)c1cccc(C)c1,0,0,0
COc1ccc(CN2CCNCC2)cc1F,0,0,0
O=C(O)c1cnc(-c2ccccc2)s1,0,0,0
O=C(CN1CCNCC1)c1ccccc1,0,0,0
O=C1NC(=O)C2(CCc3ccccc32)N1 (stereo not drawn),0,0,0
Cc1cc(C)c2c(=O)[nH]n(C)c2n1,0,0,0
c1ccc2sc(N3CCNCC3)nc2c1,0,0,0
FC1(F)CNCC(F)(F)O1,0,0,0
CC1(C)OC(=O)c2cc(Br)c(O)cc2O1,0,1 (active),0
CC(=O)c1sc(-c2ccc(O)cc2)nc1C,1 (active),1 (active),0
COc1ccccc1CC1CCNCC1.Cl,1 (active),1 (active),1 (active)
N#CC1CCS(=O)(=O)C1 (stereo not drawn),0,0,0
c1ccc(Nc2nncs2)cc1,1 (active),0,0
COc1cccc(NC2=NCCCCC2)c1,0,0,0
Oc1ccccc1N1CCCCC1,1 (active),1 (active),0
Cn1nc(C(F)(F)F)cc1O,0,0,0
c1cnc2c(c1)NCCC2,0,0,0
O=C(NC1CC1)c1ccccc1O,0,0,0
CCCN1C(=O)CC(=O)NC1=S,0,0,0
Cc1nccn1Cc1cccc(C#N)c1,0,0,0
O=C(O)C1CCCN(C(=O)N2CCCC2)C1 (stereo not drawn),0,0,0

Compound,Factor Xa (Factor Xa),5-HT6 (5-HT6 receptor),5-HT7 (5-HT7b receptor)
CC(CN)N1CCc2sccc2C1 (stereo not drawn),0,0,0
N#Cc1ccc2ncsc2c1,0,0,0
CS(=O)(=O)c1ccc(N2CCNCC2)cc1,0,0,0
Nc1ccc(-c2ccccc2)cc1C(=O)O,0,0,0
COc1ccccc1C1CCNCC1,0,1 (active),1 (active)
CN1CC(=O)NC1=O,0,0,0
N#Cc1ccc(C(=O)N2CCOCC2)cc1,0,0,0
c1ccc2oc(C3CCCNC3)nc2c1 (stereo not drawn),0,0,0
c1ccc2c(N3CCNCC3)ccnc2c1,0,1 (active),0
Brc1ccc(-c2ccon2)cc1,0,0,0
CC1C(=O)NC(=O)N1c1ccc(Cl)cc1 (stereo not drawn),0,0,0
C1=C[C@H]2O[C@@H]1c1ccccc12,0,0,0
Fc1ccc(CC2CCCNC2)cc1 (stereo not drawn),0,0,0
NC(=O)N1CCC(C(=O)O)CC1,0,0,0
O=C1CCC(=O)N(c2ccccc2)N1,0,0,0
O=C(O)c1ccc(CN2CCOCC2)cc1,0,0,0
O=C(c1ccccc1F)N1CCNCC1,1 (active),0,0
NC(c1ccccc1)c1ccccc1,0,0,0
Cc1ccc(C)n1Cc1ccccc1Cl,0,0,0
O=c1[nH]ncc2c1oc1ccccc12,0,0,0
CS(=O)(=O)Nc1ccc(C(=O)O)cc1,0,0,0
c1ccc(-c2ccncc2)cc1,0,0,0
Cc1cnc(C(F)(F)F)cn1,0,0,0

# — publication PMC8159961, “Exploring protein hotspots by optimized fragment pharmacophores” (Nature Communications, 2021)
